PubChem BioAssay (EPA / NIEHS)
Active and inactive are the calls of the source. How the source made its calls: active means hit-call score of the fitted dose curve at least 0.9, where 1 is the maximum; inactive means score below 0.9.

Legend:
Conditions in all cases: mRNA level, 48 h; actives raise or lower the signal
[1] = read-out: Tumor necrosis factor receptor superfamily member 6 (Homo sapiens) (UniProt P25445); test: LTEA_HepaRG_FAS: Life Technologies and Expression Analysis (LTEA) Assay for Fas cell surface death receptor (FAS) using HepaRG (AID 2283447)
Procedure, shortened: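 Differentiated human HepaRG cells, pre-cultured 48 h, were exposed in duplicate for 48 h to 8-point half-log concentrations (top 100 uM, 0.5% DMSO) in serum-free induction medium; FAS mRNA measured by qRT-PCR, normalized to ACTB/GAPDH/POLR2A, bidirectional fit versus DMSO.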

[2] = read-out: Fatty acid synthase (Homo sapiens) (UniProt P49327); test: LTEA_HepaRG_FASN: Life Technologies and Expression Analysis (LTEA) Assay for Fatty Acid Synthase (FASN) using HepaRG (AID 2283448)
Procedure, shortened: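 HepaRG, 48 h exposure, 8-pt half-log series top 100 uM, 0.5% DMSO vehicle, duplicates. Readout: FASN transcript by Fluidigm qRT-PCR; housekeeping-normalized; bidirectional curve fit vs DMSO baseline.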

[3] = read-out: Cyclin D2 (CCND2), CCND2 (gene 894); test: LTEA_HepaRG_CCND2: Life Technologies and Expression Analysis (LTEA) Assay for Cyclin D2 (CCND2) using HepaRG (AID 2283449);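 further: CCND2 transcript measured by TaqMan qRT-PCR and normalised to three housekeeping genes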
Procedure, shortened: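 In this HepaRG study, an eight-point concentration series (max 100 uM, 0.5% DMSO) is applied for 48 h. CCND2 mRNA change is derived by qRT-PCR normalised to ACTB, GAPDH and POLR2A.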

[4] = read-out: Cyclin Dependent Kinase Inhibitor 1A (CDKN1A), CDKN1A (gene 1026); test: LTEA_HepaRG_CDKN1A: Life Technologies and Expression Analysis (LTEA) Assay for Cyclin Dependent Kinase Inhibitor 1A (CDKN1A) using HepaRG (AID 2283450)
Procedure, shortened: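 Differentiated human HepaRG cells, pre-cultured 48 h, were exposed in duplicate for 48 h in serum-free induction medium to eight half-log concentrations up to 100 uM (0.5% DMSO). CDKN1A mRNA was measured by qRT-PCR, normalized to ACTB/GAPDH/POLR2A, bidirectionally fitted versus DMSO.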

[5] = read-out: Cyclin D1 (CCND1), CCND1 (gene 595); test: LTEA_HepaRG_CCND1: Life Technologies and Expression Analysis (LTEA) Assay for Cyclin D1 (CCND1) using HepaRG (AID 2283451)
Procedure, shortened: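 Differentiated human HepaRG cells in serum-free induction medium were exposed 48 h to eight half-log concentrations up to 100 uM in 0.5% DMSO; mRNA quantified by TaqMan qRT-PCR, normalized to ACTB, GAPDH, POLR2A, fitted bidirectionally versus DMSO.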

[6] = read-out: catalase (CAT), CAT (gene 847); test: LTEA_HepaRG_CAT: Life Technologies and Expression Analysis (LTEA) Assay for catalase (CAT) using HepaRG (AID 2283452)
Procedure, shortened: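 Differentiated HepaRG cells in serum-free induction medium were dosed 48 h in duplicate, eight half-log concentrations from 100 uM in 0.5% DMSO. Transcript measured by TaqMan qRT-PCR, normalised to ACTB/GAPDH/POLR2A, fitted bidirectionally against DMSO.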

[7] = read-out: flavin-containing dimethylaniline monooxygenases 3 (FMO3), FMO3 (gene 2328); test: LTEA_HepaRG_FMO3: Life Technologies and Expression Analysis (LTEA) Assay for flavin-containing dimethylaniline monooxygenases 3 (FMO3) using HepaRG (AID 2283453)
Procedure, shortened: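 Eight-point concentration-response in serum-free HepaRG cultures (top 100 uM, 0.5% DMSO, 48 h). Read-out: FMO3 mRNA level normalized to three endogenous control genes, fitted bidirectionally versus vehicle.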

[8] = read-out: Cytochrome P450 (CYP1A1), CYP1A1 (gene 1543); test: LTEA_HepaRG_CYP1A1: Life Technologies and Expression Analysis (LTEA) Assay for Cytochrome P450 (CYP1A1) using HepaRG (AID 2283454)
Procedure, shortened: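 Differentiated HepaRG cells in serum-free induction medium were exposed in duplicate for 48 h to eight half-log concentrations up to 100 uM in 0.5% DMSO. CYP1A1 mRNA was quantified by TaqMan qRT-PCR, normalized to ACTB, GAPDH and POLR2A.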

[9] = read-out: CFLAR gene, CFLAR (gene 8837); test: LTEA_HepaRG_CFLAR: Life Technologies and Expression Analysis (LTEA) Assay for CFLAR gene using HepaRG (AID 2283455)
Procedure, shortened: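 Gain- or loss-of-signal changes in CFLAR transcript were fitted bidirectionally relative to 0.5% DMSO. Cells (HepaRG, duplicate wells) were dosed for 48 h across eight half-log concentrations topping at 100 uM; quantitation by TaqMan qRT-PCR.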

[10] = read-out: Forkhead box O1 (FOXO1), FOXO1 (gene 2308); test: LTEA_HepaRG_FOXO1: Life Technologies and Expression Analysis (LTEA) Assay for Forkhead box O1 (FOXO1) using HepaRG (AID 2283456)
Procedure, shortened: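 Using one lot of HepaRG hepatic cells kept in 0.5% DMSO, the team applied test chemicals in duplicate, half-log dilutions from 100 uM, for 48 h. Expression, normalised to ACTB/GAPDH/POLR2A, was compared with vehicle in either direction.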

[11] = read-out: growth arrest and DNA damage 45 (GADD45A), GADD45A (gene 1647); test: LTEA_HepaRG_GADD45A: Life Technologies and Expression Analysis (LTEA) Assay for growth arrest and DNA damage 45 (GADD45A) using HepaRG (AID 2283458)
Procedure, shortened: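 HepaRG, 48 h exposure, 8 conc. (top 100 uM, half-log steps), 0.5% DMSO vehicle, duplicates. Read-out: qRT-PCR mRNA level, housekeeping-normalized (ACTB/GAPDH/POLR2A). Curves fit bidirectionally vs DMSO baseline.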

[12] = read-out: Forkhead box O3 (FOXO3), FOXO3 (gene 2309); test: LTEA_HepaRG_FOXO3: Life Technologies and Expression Analysis (LTEA) Assay for Forkhead box O3 (FOXO3) using HepaRG (AID 2283459)
Procedure, shortened: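 Gene-expression endpoint: FOXO3 transcript level by qRT-PCR in HepaRG cultures treated 48 h with chemicals up to 100 uM (half-log, 0.5% DMSO vehicle).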

[13] = read-out: ABC Transporter (ABCB1), ABCB1 (gene 5243); test: LTEA_HepaRG_ABCB1: Life Technologies and Expression Analysis (LTEA) Assay for ABC Transporter (ABCB1) using HepaRG (AID 2283460)
Procedure, shortened: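 Human liver HepaRG line treated 48 h with up to 100 uM compound (eight half-log points, 0.5% DMSO); ABCB1 mRNA change fitted bidirectionally against DMSO controls.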

[14] = read-out: growth arrest and DNA damage 45 (GADD45B), GADD45B (gene 4616); test: LTEA_HepaRG_GADD45B: Life Technologies and Expression Analysis (LTEA) Assay for growth arrest and DNA damage 45 (GADD45B) using HepaRG (AID 2283461)
Procedure, shortened: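 Differentiated HepaRG cells, plated 48 h then switched to serum-free induction medium, were exposed 48 h in duplicate to eight half-log concentrations from 100 uM in 0.5% DMSO; mRNA quantified by qRT-PCR, normalized to ACTB/GAPDH/POLR2A, bidirectional fit versus DMSO.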

[15] = read-out: ABC Transporter (ABCC3), ABCC3 (gene 8714); test: LTEA_HepaRG_ABCC3: Life Technologies and Expression Analysis (LTEA) Assay for ABC Transporter (ABCC3) using HepaRG (AID 2283462)
Procedure, shortened: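 HepaRG cells in serum-free induction medium were exposed for 48 h in duplicate to 8-point half-log concentrations topping at 100 uM in 0.5% DMSO. ABCC3 mRNA was measured by qRT-PCR normalized to ACTB, GAPDH and POLR2A, with bidirectional fitting versus DMSO.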

[16] = read-out: ABC Transporter (ABCB11), ABCB11 (gene 8647); test: LTEA_HepaRG_ABCB11: Life Technologies and Expression Analysis (LTEA) Assay for ABC Transporter (ABCB11) using HepaRG (AID 2283463)
Procedure, shortened: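 Using HepaRG cultures held in 0.5% DMSO, chemicals were tested at half-log dilutions from 100 uM for 48 h. Induction or suppression of ABCB11 mRNA, normalized to ACTB, GAPDH and POLR2A, was fitted bidirectionally against vehicle.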

[17] = read-out: ABC Transporter (ABCC2), ABCC2 (gene 1244); test: LTEA_HepaRG_ABCC2: Life Technologies and Expression Analysis (LTEA) Assay for ABC Transporter (ABCC2) using HepaRG (AID 2283464)
Procedure, shortened: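 HepaRG cells were plated 48 h, switched to serum-free induction medium, then exposed in duplicate for 48 h to 8 concentrations (top 100 uM, half-log steps, 0.5% DMSO). ABCC2 mRNA was measured by qRT-PCR normalized to ACTB/GAPDH/POLR2A; bidirectional fitting versus DMSO.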

[18] = read-out: Broad substrate specificity ATP-binding cassette transporter ABCG2 (Homo sapiens) (UniProt Q9UNQ0); test: LTEA_HepaRG_ABCG2: Life Technologies and Expression Analysis (LTEA) Assay for ABC Transporter (ABCG2) using HepaRG (AID 2283465)
Procedure, shortened: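 Gene expression of ABCG2 in HepaRG liver cells is quantified by qRT-PCR following 48 h exposure across an eight-point series topping at 100 uM. Values come from bidirectional fitting relative to DMSO vehicle.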

[19] = read-out: ATP-citrate lyase (ACLY), ACLY (gene 47); test: LTEA_HepaRG_ACLY: Life Technologies and Expression Analysis (LTEA) Assay for ATP-citrate lyase (ACLY) using HepaRG (AID 2283466)
Procedure, shortened: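 ACLY expression changes in human HepaRG liver cells are quantified by qRT-PCR after 48 h exposure to test chemicals (maximum 100 uM, half-log steps). Values are fitted in both directions relative to 0.5% DMSO vehicle.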

Measured: AC50

Chain of Fatty acid synthase (Homo sapiens) (P49327 whole entry, looked up): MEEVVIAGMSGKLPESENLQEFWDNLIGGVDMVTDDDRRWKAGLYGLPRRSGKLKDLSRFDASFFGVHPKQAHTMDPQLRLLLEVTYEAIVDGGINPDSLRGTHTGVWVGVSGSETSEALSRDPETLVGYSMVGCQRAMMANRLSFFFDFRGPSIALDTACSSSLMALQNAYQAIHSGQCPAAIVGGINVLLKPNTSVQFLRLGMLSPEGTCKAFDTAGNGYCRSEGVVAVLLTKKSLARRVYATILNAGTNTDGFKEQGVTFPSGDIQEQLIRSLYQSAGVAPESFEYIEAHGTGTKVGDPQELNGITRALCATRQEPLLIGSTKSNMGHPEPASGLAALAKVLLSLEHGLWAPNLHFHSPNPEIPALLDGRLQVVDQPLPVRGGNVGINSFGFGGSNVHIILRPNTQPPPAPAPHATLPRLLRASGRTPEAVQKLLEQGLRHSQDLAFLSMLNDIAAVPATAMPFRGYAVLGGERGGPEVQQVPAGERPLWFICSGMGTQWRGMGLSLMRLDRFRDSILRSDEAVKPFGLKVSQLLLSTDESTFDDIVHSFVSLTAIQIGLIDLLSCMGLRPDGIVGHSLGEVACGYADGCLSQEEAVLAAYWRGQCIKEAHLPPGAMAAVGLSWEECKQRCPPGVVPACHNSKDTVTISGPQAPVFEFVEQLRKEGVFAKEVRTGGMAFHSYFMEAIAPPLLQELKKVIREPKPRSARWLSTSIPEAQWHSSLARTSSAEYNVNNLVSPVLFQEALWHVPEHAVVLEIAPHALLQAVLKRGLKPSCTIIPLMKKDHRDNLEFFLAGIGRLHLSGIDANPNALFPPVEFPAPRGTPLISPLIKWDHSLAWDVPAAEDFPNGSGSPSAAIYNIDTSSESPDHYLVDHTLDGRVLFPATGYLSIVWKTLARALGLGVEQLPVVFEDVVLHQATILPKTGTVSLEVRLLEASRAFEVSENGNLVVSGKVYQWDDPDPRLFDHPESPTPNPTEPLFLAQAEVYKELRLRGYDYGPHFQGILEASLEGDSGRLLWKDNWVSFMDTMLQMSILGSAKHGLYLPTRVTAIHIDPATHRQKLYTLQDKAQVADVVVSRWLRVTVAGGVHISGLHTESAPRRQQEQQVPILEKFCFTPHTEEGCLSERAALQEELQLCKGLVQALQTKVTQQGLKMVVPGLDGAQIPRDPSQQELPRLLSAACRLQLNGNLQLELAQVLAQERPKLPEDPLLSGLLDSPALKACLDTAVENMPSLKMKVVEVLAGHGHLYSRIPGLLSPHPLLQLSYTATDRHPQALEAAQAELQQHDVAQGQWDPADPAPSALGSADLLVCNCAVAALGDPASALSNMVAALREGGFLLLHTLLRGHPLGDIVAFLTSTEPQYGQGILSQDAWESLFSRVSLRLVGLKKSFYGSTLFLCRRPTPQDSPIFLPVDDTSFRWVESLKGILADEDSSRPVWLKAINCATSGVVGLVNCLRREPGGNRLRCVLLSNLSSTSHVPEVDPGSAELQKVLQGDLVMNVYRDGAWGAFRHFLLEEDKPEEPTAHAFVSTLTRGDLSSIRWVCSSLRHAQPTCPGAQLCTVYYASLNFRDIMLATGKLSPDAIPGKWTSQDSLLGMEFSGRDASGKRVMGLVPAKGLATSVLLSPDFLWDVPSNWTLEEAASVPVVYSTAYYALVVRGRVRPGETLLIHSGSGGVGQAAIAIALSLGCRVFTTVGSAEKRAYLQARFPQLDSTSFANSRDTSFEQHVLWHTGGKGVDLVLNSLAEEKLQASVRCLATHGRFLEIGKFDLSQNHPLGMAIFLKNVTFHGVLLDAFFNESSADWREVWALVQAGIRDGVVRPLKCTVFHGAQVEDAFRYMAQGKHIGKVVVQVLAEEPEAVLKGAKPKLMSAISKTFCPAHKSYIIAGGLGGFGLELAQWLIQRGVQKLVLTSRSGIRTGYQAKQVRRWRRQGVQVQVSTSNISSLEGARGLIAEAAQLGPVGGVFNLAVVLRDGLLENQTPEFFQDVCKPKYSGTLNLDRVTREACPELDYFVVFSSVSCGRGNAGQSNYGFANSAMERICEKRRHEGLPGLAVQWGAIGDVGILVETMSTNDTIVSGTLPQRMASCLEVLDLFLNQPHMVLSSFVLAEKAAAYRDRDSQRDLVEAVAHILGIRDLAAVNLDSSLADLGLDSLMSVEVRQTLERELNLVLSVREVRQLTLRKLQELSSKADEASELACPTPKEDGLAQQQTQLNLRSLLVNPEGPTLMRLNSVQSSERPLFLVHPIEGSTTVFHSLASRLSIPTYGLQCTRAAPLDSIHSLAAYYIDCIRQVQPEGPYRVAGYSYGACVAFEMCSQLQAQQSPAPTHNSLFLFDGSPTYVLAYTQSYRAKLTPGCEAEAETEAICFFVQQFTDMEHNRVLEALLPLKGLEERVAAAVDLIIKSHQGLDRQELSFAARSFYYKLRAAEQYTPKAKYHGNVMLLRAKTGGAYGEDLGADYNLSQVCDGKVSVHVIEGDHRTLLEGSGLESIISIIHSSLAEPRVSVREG
Chain of Broad substrate specificity ATP-binding cassette transporter ABCG2 (Homo sapiens) (Q9UNQ0 whole entry, looked up): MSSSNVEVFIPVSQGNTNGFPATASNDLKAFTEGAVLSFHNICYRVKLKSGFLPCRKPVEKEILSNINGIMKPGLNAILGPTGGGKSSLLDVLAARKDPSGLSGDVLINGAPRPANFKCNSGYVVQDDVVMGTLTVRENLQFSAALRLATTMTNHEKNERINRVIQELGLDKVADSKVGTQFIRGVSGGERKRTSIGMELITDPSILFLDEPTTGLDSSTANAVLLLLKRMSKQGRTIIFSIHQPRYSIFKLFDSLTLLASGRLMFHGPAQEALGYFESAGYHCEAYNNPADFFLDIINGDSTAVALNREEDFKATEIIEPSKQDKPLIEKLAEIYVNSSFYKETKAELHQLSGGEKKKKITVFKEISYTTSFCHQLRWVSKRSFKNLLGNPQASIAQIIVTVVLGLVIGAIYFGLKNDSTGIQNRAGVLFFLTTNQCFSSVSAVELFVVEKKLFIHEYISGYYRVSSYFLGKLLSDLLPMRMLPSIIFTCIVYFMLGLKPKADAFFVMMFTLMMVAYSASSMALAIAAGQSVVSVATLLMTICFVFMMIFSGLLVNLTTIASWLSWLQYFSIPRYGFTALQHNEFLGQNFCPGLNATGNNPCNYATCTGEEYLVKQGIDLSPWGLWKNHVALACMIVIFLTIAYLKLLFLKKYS

CC(C)(C)c1ccc(O)c(C(C)(C)C)c1
inactive: [1] | [2] | [4] | [5] | [6] | [7] | [8] | [9] | [10] | [11] | [12] | [13] | [14] | [15] | [16] | [17] | [18] | [19]
active: [3] 0.00316 µM

CCCCC(CC)COC(=O)CCCCC(=O)OCC(CC)CCCC (centres undefined)
inactive: [1] | [2] | [3] | [4] | [5] | [6] | [7] | [8] | [9] | [11] | [12] | [13] | [14] | [15] | [16] | [17] | [18] | [19]

COCC(C)O (centres undefined)
inactive: [1] | [2] | [3] | [4] | [5] | [6] | [7] | [8] | [9] | [11] | [12] | [13] | [14] | [15] | [16] | [17] | [18] | [19]

CCOC(=O)CC(O)(CC(=O)OCC)C(=O)OCC
inactive: [1] | [2] | [3] | [4] | [5] | [6] | [7] | [8] | [9] | [11] | [12] | [13] | [14] | [15] | [16] | [17] | [18] | [19]

CC[C@H](C)[C@@H](C(=O)O)n1sc2ccccc2c1=O
inactive: [1] | [2] | [3] | [4] | [5] | [6] | [7] | [9] | [11] | [12] | [13] | [14] | [15] | [16] | [17] | [18] | [19]
active: [8] 50 µM

CCCCCCCC(=O)O
active: [13] 12.4 µM | [19] 12.4 µM
inactive: [1] | [2] | [3] | [4] | [5] | [6] | [7] | [8] | [9] | [11] | [12] | [14] | [15] | [16] | [17] | [18]
